# From PubChem BioAssay AID1745849 (National Center for Advancing Translational Sciences (NCATS), 2022)
# Among all 2,100 compounds or so, about 320 (15%) were called active. Not shown: some 52% with an inconclusive outcome. The call rests on the fitted dose curve; in most records, active means well fitted cell-killing curve with a large enough effect; inconclusive means small, poorly fitted or top-dose-only effect, or effect the other way; inactive means flat fitted curve, though single readings scatter. This is one part of the list.
# Assay: Viability Counterscreen for CMV-Luciferase Assay of Inhibitors of ATXN expression; further: nearly all actives have a fitted effect of over 55% in size
# Details: HEK-293 CMV-luciferase cells viability, protease fluorescence, 24 h; activity change, negative = cytotoxicity: at the top concentration
# Summary of the method: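 Compounds are tested in a dilution series on HEK-293 cells carrying the CMV-driven luciferase. After a 24 hr incubation, a protease substrate (25 uM final, 30 min) gives the viability fluorescence, and SteadyGlo gives the reporter luminescence.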
# On the % scale 0 is the no-effect control and ±100 the full control effect; potency means the concentration at half of the fitted maximal effect.
Structure (SMILES),Potency,"activity change, negative = cytotoxicity"
CCN(CC)S(=O)(=O)c1ccc(C)c(NC(=S)N2CCN(c3ccccn3)CC2)c1,,-19.9% [at 57.5 µM] (inactive)
Cc1ccc(-c2csc(N3CCN(c4cc5c(cc4Cl)nc(-c4ccncc4)n5CCOCCO)CC3)n2)cc1,,-6.98% [at 57.5 µM] (inactive)
Cc1ccc2nc(N(CCCN(C)C)C(=O)c3ccc(S(=O)(=O)N4CCCCCC4)cc3)sc2c1,,-18.4% (inactive)
Clc1ccc(SCc2cc(N3CCOCC3)nc(-c3ccccn3)n2)cc1,17.8 µM (active),
Nc1ccn(C2OC(COP(=O)(O)O)C(O)C2O)c(=O)n1 (stereo not drawn),,-18.6% [at 57.5 µM] (inactive)
COc1ccc(CC(N)c2csc(NC(=O)c3ccccc3OC)n2)cc1 (stereo not drawn),,7.8% [at 57.5 µM] (inactive)
CCn1ccnc1CN1CCCC(C(=O)c2ccc3cc(OC)ccc3c2)C1 (stereo not drawn),,4.36% (inactive)
Cc1c(C(=O)Nc2nccs2)sc2nc(-c3cccs3)cc(C(F)(F)F)c12,,-21.8% (inactive)
Cc1cc(C)nc(/N=C(\N)Nc2ccc(OCc3ccccc3)cc2)n1,,-27.6% [at 57.5 µM] (inactive)
N#Cc1nc(COc2ccc(-c3ccccc3)cc2)oc1NCc1cccnc1,,-12.5% (inactive)
CS(=O)(=O)Nc1cccc(NC(=O)c2cccc3c(-c4cccc(C(N)=O)c4)coc23)c1,17.8 µM (active),
O=C(O)CSc1cc(NS(=O)(=O)c2cccc([N+](=O)[O-])c2)c2ccccc2c1O,,-27.2% (inactive)
COc1cccc(/C=C2/SC(=S)N(CCCC(=O)Nc3ccc(O)cc3)C2=O)c1,3.98 µM (active),
O=C(N/N=C\c1c(O)ccc2ccccc12)c1ccc(Cn2cccn2)o1,,18.6% (inactive)
C/C(=N\Nc1cc(N2CCOCC2)nc(C)n1)c1cccc([N+](=O)[O-])c1,,-2.94% (inactive)
S=C(Nc1cc(Cl)ccc1Oc1ccccc1)N1CCN(c2ccccn2)CC1,25.1 µM (active),
Cn1c(CCc2nc3ccccc3[nH]2)nnc1SCC#N,,15.7% [at 57.5 µM] (inactive)
CCN(CC)c1nc(-c2ccccn2)nc(-c2ccccc2)c1C#N,5.62 µM (active),
COc1ccc(-c2cc(C3CCN(c4ccc(C(C)=O)cc4[N+](=O)[O-])CC3)[nH]n2)cc1,14.1 µM (active),
N#Cc1c(NCCN)nc(-c2ccco2)c2c1CCCC2,,-25.6% [at 57.5 µM] (inactive)
CCC1(c2ccccc2)ON(c2c(Br)cccc2Br)C1=O (stereo not drawn),17.8 µM (active),
COc1ccc(CC(=O)Nc2nc(-c3ccc(OC)c(OC)c3)cs2)cc1OC,,-25.3% (inactive)
C/C(=N\NC(=O)C12CCC(C)(C(=O)O1)C2(C)C)c1ccccc1O (stereo not drawn),,-20.4% (inactive)
Cc1ccc2[nH]c(O)c(N=NC(=O)C3CC3c3ccccc3)c2c1Br (stereo not drawn),,-3.8% (inactive)
Cc1cc(N2CCN(C)CC2)ccc1NC(=O)c1ccc(-c2ccc(Cl)cc2)o1,,-20.4% [at 57.5 µM] (inactive)
O=C(Nc1nc(-c2ccccc2)cs1)c1ccccc1NS(=O)(=O)c1ccc(F)cc1,3.16 µM (active),

Structure (SMILES),Potency,"activity change, negative = cytotoxicity"
O=C(CNS(=O)(=O)c1ccc([N+](=O)[O-])cc1)N/N=C/c1ccc(O)cc1O,,-26.6% (inactive)
COc1ccccc1OCCN1CSC(=S)N(C)C1,11.2 µM (active),
Cc1c(N=C2C=CC(=O)c3ccccc32)c(=O)n(-c2ccccc2)n1C,28.2 µM (active),
C=CCc1cccc(/C=N/NC(=O)CNc2ccccc2)c1O,,-12.7% (inactive)
C/C(=N\N=C(N)N)c1ccc(Cl)cc1Cl,,-11.9% [at 57.5 µM] (inactive)
O=C(CSC1=NNC(c2ccccn2)S1)Nc1ccc(C(F)(F)F)cc1 (stereo not drawn),14.1 µM (active),
CC1(C)Cc2ccccc2C2=NNC(=O)C2=N1,25.1 µM (active),
O=C(c1ccco1)N(CCCN1CCOCC1)c1nc(-c2ccc(Cl)cc2)cs1,,6.96% (inactive)
Cc1ccc(/C=C2/SC(=S)N(CCCC(=O)Nc3cc([N+](=O)[O-])ccc3O)C2=O)cc1,25.1 µM (active),
CCOC(=O)C1=CCN(S(=O)(=O)c2ccc(C)cc2)C1c1cccc(Cl)c1 (stereo not drawn),,-18.3% [at 57.5 µM] (inactive)
COc1cccc(C(=O)Oc2c(CN3CCOCC3)cc(Cl)c3cccnc23)c1,,-9.7% [at 57.5 µM] (inactive)
Cc1cc(C)c2nc(N(CCCN(C)C)C(=O)c3ccc4c(c3)OCCO4)sc2c1,31.6 µM (active),
COc1ccc(Cc2nnc(N/N=C/c3ccccc3O)[nH]c2=O)cc1OC,5.62 µM (active),
Cc1cc(C)n(-c2ccc(C(=O)N3CCN(S(=O)(=O)c4cccc(Br)c4)CC3)cc2)n1,,3.92% (inactive)
COc1ccc(C(=O)Nc2nc(-c3ccc(S(=O)(=O)N4CCOCC4)cc3)cs2)cc1,,-23.6% (inactive)
CCOC(=O)c1c(NC(=O)COC(=O)Cn2cnc3ccccc32)sc(C)c1C,,2.43% [at 57.5 µM] (inactive)
COCc1ccc(CN2CCC(C(=O)Nc3cccc(-c4cccc(Cl)c4)c3)CC2)o1,17.8 µM (active),
OCCN(Cc1ccccc1)CC(O)COc1ccc(-c2ccccc2)cc1 (stereo not drawn),,-8.58% [at 57.5 µM] (inactive)
Cc1c(C(=O)N2c3ccccc3Sc3ccccc32)cccc1[N+](=O)[O-],,-15.4% [at 57.5 µM] (inactive)
COc1ccc(C(=O)/C=C/c2ccc(OC3CSC3)cc2)cc1OC,,14.2% (inactive)
CC(C)n1c(NCc2cc(Cl)ccc2O)nc2ccccc21,,-6.93% (inactive)
CCCOc1ccc(C(=O)C(CN2CCOCC2)c2ccccc2)cc1 (stereo not drawn),25.1 µM (active),
CC(C(=O)c1ccc(-c2ccccc2)cc1)[n+]1cccc(NC(=O)c2ccccc2)c1 (stereo not drawn),,-18.3% (inactive)
Cc1nc2ccccc2n1-c1nc(-c2ccco2)cc(C(F)(F)F)n1,10 µM (active),
CCOC(=O)/C=C/C(=O)Nc1ccc(Oc2ccccc2)cc1,,-13.1% (inactive)
Cc1ccc(OCC(O)Cn2c(=N)n(CCN3CCCCC3)c3ccccc32)cc1 (stereo not drawn),,-17.3% [at 57.5 µM] (inactive)

Structure (SMILES),Potency,"activity change, negative = cytotoxicity"
COc1ccccc1C(CCNCc1ccccc1)c1ccc(OC(C)C)cc1 (stereo not drawn),,-13.2% (inactive)
O=C(CCCOc1ccc(Cl)cc1Cl)N/N=C/c1ccccc1O,3.98 µM (active),
CCc1cc(-c2[nH]ncc2-c2ccc(OC)cc2)c(O)cc1O,,-18.3% (inactive)
CCc1cc2c(=O)c(-c3cnn(-c4ccccc4)c3)coc2c(CN2CCOCC2)c1O,,-15.4% (inactive)
COc1cc(NS(=O)(=O)c2ccc(N/C=C(\C#N)c3nc4cc(Cl)ccc4o3)cc2)nc(OC)n1,14.1 µM (active),
CCOC(=O)c1cnc2ccc(OC)cc2c1Nc1ccc(N2CCN(C)CC2)cc1,,-29.6% [at 57.5 µM] (inactive)
Cc1cc(C)c(C(=O)/C=C/c2ccc(C(C)C)cc2)c(=O)[nH]1,17.8 µM (active),
O=C(CSc1nc2ncc(Br)cc2[nH]1)Nc1ccccc1-c1ccccc1,,-18.9% [at 57.5 µM] (inactive)
COc1cc(/C=N/Nc2ccc(Cl)c(C(=O)O)c2)ccc1OC(=O)c1ccco1,,1.18% (inactive)
O=C(Oc1c(CN2CCOCC2)cc(Cl)c2cccnc12)c1cccs1,,6.23% [at 57.5 µM] (inactive)
CC(C)C(CCNCc1ccccn1)c1ccc(Cl)cc1 (stereo not drawn),,5.83% [at 57.5 µM] (inactive)
O=C(NCC(=O)N1CC(O)CC1C(=O)N1CCCC1C(=O)OCc1ccccc1)OCc1ccccc1 (stereo not drawn),,-1.71% (inactive)
CCOC(=O)C(CC)(CC)C(=O)/C=C/c1ccc(OC)cc1,,2.96% [at 57.5 µM] (inactive)
CCNc1ccc(Br)cc(C(=O)/C=C/c2ccccc2Cl)c1=O,,-19.1% (inactive)
CC1CCN(C(=O)c2cc3nc(-c4ccccc4)cc(-c4ccccc4)n3n2)CC1,,26.5% (inactive)
Cc1nc(SC2CC(=O)N(c3ccccc3)C2=O)n[nH]1 (stereo not drawn),,-17.3% [at 57.5 µM] (inactive)
CCN(CCCn1c(=S)[nH]c2ccc(N3CCOCC3)cc2c1=O)c1ccccc1,,19.1% (inactive)
O=c1[nH]c(CN2CCN(c3ncccn3)CC2)nc2c(Br)cc(Br)cc12,,13.6% (inactive)
COc1ccc(C(=O)Nn2c(SCC(=O)c3ccccc3)nc3ccccc3c2=O)cc1,,-22.5% [at 57.5 µM] (inactive)
Oc1c(C(Nc2ccccn2)c2cccnc2)cc(Cl)c2cccnc12 (stereo not drawn),,20.9% [at 57.5 µM] (inactive)
CCCc1cnc(NCCNCC(O)COc2ccc(Cl)c(Cl)c2)nc1 (stereo not drawn),28.2 µM (active),
CC(C)(C)OC(=O)N1CCC(c2c(C(=O)NCC3CCN(C4CCCC4)C3)cnn2-c2cccc(Cl)c2)CC1 (stereo not drawn),,-29.1% (inactive)
CCN(CC)C(=O)c1cccc(-c2csc(C(C)(O)c3cccc(F)c3)n2)c1 (stereo not drawn),,-16% (inactive)
O=C(Nc1ccc(Cl)cc1)Nc1ccc(N2CCCC2)c(S(=O)(=O)Nc2ccccc2Cl)c1,7.94 µM (active),
N#Cc1c(N)n(C2OC(CO)C(O)C2O)c2ncnc(N)c12 (stereo not drawn),1.41 µM (active),
COc1cc(/C=C/C(O)=C/C(=O)/C=C/c2ccc(O)cc2)ccc1O,,-16.8% (inactive)

Structure (SMILES),Potency,"activity change, negative = cytotoxicity"
CCOC(=O)C1CCN(C(=O)c2c(C)oc3c2C(=O)c2ccccc2C3=O)CC1,15.8 µM (active),
Cc1ccc(C(=O)CN2C(=O)c3ccccc3S2(=O)=O)cc1,,1.75% (inactive)
CNc1nc2c(N)ncnc2n1[C@H]1O[C@@H](CO)[C@H](O)[C@@H]1O,,1.58% (inactive)
Cc1ccc(OCC(=O)c2cc(C)n(Cc3cccs3)c2C)c([N+](=O)[O-])n1,,-22.1% [at 57.5 µM] (inactive)
CCN1CCN(CCNC(=O)c2ccc(/C=C3/Sc4ccccc4N(Cc4cccc(C)c4)C3=O)cc2)CC1,,-10.5% [at 57.5 µM] (inactive)
COc1ccc(CCNC2=C(Cl)C(=O)N(Cc3ccccc3)C2=O)cc1OC,,8.74% (inactive)
O=C1C=C(NCCc2cc(Br)c(O)c(Br)c2)C(=O)c2ncccc21,8.91 µM (active),
CCCn1ncc(CN2CCC(C(=O)Nc3cccc(-c4cccc(F)c4)c3)CC2)c1C,,-27.1% [at 57.5 µM] (inactive)
CCC(=O)NC(C)c1cc(Cl)c2cccnc2c1O (stereo not drawn),,-22% (inactive)
CC(C)Nc1nc(-c2ccccn2)nc(-c2ccccc2)c1C#N,,-5.79% [at 57.5 µM] (inactive)
CCn1cc(C(=O)NCCCN2CCCC(C)C2)c(=O)c2cc(S(=O)(=O)N3CCc4ccccc4C3)ccc21 (stereo not drawn),,-21.9% [at 57.5 µM] (inactive)
CC(C)NC1CCC(Nc2ccnc3cc(Cl)ccc23)CC1 (stereo not drawn),15.8 µM (active),
CCOC(=O)C1CCN(c2cc3c(cc2NC(=O)c2ccccc2OCC)n(C)c(=O)n3C)CC1,,-23.5% [at 57.5 µM] (inactive)
CC(C)(C)n1nnnc1C(c1cccs1)N(Cc1ccc(Cl)cc1)CC1CCCO1 (stereo not drawn),,-29.5% [at 57.5 µM] (inactive)
CCOc1ccc(C(=O)Nc2ccc(Cc3ccncc3)cc2)cc1Br,,-12.6% [at 57.5 µM] (inactive)
O=C(N/N=C\c1cc(Cl)ccc1O)c1ccc(S(=O)(=O)N2CCCCC2)cc1,,9.18% (inactive)
Cc1csc(NC(=O)COCC(=O)O)c1-c1nc2ccccc2s1,,-22.3% [at 57.5 µM] (inactive)
CN(C)CCNc1ncnc2c1ncn2[C@H]1CN(Cc2ccc(-c3ccccc3)cc2)C[C@@H](CO)O1,,-5.63% [at 57.5 µM] (inactive)
CC(Sc1ccc(Cl)cc1)C(=O)NNC(=O)c1ccccc1O (stereo not drawn),,-6.65% (inactive)
O=C(CNC(=O)c1ccccc1O)N/N=C/c1cc(Br)ccc1OC(=O)/C=C/c1ccco1,,13% (inactive)
Cn1c(N)c(C(=O)Nc2ccc(-c3ccccc3)cc2)sc1=S,,-0.775% [at 57.5 µM] (inactive)
CCN(CC)c1ccc(/C=C/c2cccc[n+]2C)c(OC)c1,14.1 µM (active),
CC(C)CCNC(=O)COc1cccc2c1OC(C)(C)C2,,3.34% [at 57.5 µM] (inactive)
CCCCNCCCOc1cccc(Cl)c1Cl,,-25.7% [at 57.5 µM] (inactive)
O=C(Nc1cccc(Br)c1)Oc1cccc2cccnc12,,-12.5% [at 57.5 µM] (inactive)
